Experimental data: PubChem BioAssay (NCATS)
Records with an inconclusive call do not appear. Where a call stands in place of a potency, no number is given. Activity calls are given as the source filed them. Calls follow the shape of the dose curve; as a rule, active = well fitted cell-killing curve with a large enough effect; inconclusive = small, poorly fitted or top-dose-only effect, or effect the other way; inactive = flat fitted curve, though single readings scatter.

What was measured:
SKOV3 = assay: Primary qHTS to identify gynecologic anti-cancer compounds using libraries of approved drugs and bioactive compounds (AID 1345084); details: Gynecologic cancer cell panel viability, ATPlite luminescence, 48 h; series mostly up to 57.5 µM; also: nearly all actives have a fitted effect of over 55% in size
Procedure, shortened: (§1)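 Five-point cytotoxicity, 48 h drug exposure at 37 C, 5% CO2, on cells seeded 16 h beforehand. ATP content read by ATPlite luminescence.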

Tov112D = assay: as above; details: Gynecologic cancer cell panel viability, ATPlite luminescence, 48 h; series mostly up to 57.5 µM
Procedure, shortened: as §1
Potency is read from the fitted curve at half-maximal effect.

SMILES | Potency (SKOV3) | Potency (Tov112D)
CCNc1nc(Nc2cc(F)c(C(=O)N3CCOCC3)cc2OC)ncc1C(F)(F)F | inactive | inactive
CCn1c(=O)c(-c2ccc(-c3cncs3)cc2Cl)cc2cnc(Nc3ccc(N4CCN(C)CC4)cc3)nc21 | inactive | inactive
Nc1nc(NC2CC2)cc(-c2cccc(Cl)c2Cl)n1 | 14.1 µM (active) | 12.6 µM (active)
